# Measurements taken from PubChem BioAssay (NCATS).
# Several values for one entry are separate records, joined by “and”; a condition that tells them apart may be missing. Equal entries are not always repeated. Inconclusive results are not listed. A call without a number means that no potency is given here. Activity calls are given as the source filed them. Unless noted, calls come from the whole dose curve; as a rule, active = well fitted curve in the direction sought with a large enough effect; inconclusive = small, poorly fitted or top-dose-only effect, or another doubt; inactive = no such curve, though single readings can be large; an effect the other way counts as inactive or inconclusive.
# Assays:
# [1] = target: Glucocorticoid receptor (Homo sapiens) (UniProt P04150); test: GR-GFP Redistribution (AID 450;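 active = compounds whose dose series gives a full or clear partial fitted curve of increased nuclear translocation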; note: potency is the fitted concentration of half-maximal effect); details: U2OS GR-GFP nuclear translocation, laser cytometry, 2 h
# Sequence of Glucocorticoid receptor (Homo sapiens) (P04150 whole entry, looked up, the tested form may be a part): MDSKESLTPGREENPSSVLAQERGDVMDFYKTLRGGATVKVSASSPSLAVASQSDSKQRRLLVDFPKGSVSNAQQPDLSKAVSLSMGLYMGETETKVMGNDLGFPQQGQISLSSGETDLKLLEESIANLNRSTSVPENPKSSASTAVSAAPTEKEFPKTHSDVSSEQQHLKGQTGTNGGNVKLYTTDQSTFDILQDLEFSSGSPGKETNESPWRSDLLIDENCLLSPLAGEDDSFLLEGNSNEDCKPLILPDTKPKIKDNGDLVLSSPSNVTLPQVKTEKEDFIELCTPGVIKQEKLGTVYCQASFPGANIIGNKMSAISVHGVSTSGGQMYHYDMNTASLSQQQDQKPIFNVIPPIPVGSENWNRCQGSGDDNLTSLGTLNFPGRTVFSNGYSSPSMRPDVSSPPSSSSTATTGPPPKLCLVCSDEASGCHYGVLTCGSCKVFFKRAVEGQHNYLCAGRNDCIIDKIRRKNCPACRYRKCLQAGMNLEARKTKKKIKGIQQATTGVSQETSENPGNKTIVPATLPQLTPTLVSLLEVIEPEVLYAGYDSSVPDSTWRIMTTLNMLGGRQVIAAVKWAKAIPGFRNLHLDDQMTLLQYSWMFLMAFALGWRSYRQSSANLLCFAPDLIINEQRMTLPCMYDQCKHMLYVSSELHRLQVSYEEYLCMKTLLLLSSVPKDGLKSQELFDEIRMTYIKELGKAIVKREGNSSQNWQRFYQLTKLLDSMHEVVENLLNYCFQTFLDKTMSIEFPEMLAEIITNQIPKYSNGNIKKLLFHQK
# [2] = target: Glucocorticoid receptor (Homo sapiens) (UniProt P04150); test: GR-EFC Redistribution (AID 451; calls by dose curve; note: potency is the fitted concentration of half-maximal effect); details: CHO-K1 GR-EFC translocation, beta-gal luminescence, 2 h
# Summary of the method: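 Translocation of GR-ED fusion to nuclear EA restores b-gal, read by luminescence after 1 h room-temperature detection. Engineered CHO-K1 biosensor cells, 1,000/well, exposed 2 h at 37 C to titrations up to 46 uM final.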
# [3] = target: 3',5'-cyclic-AMP phosphodiesterase 4B (Homo sapiens) (UniProt Q07343); test: qHTS Assay for Inhibitors of PDE-IV (AID 607; active = well fitted activation curve with a large enough effect in the main read-out, with a control signal flat, not every such curve was filed as active)
# Sequence of 3',5'-cyclic-AMP phosphodiesterase 4B (Homo sapiens) (Q07343 whole entry, looked up): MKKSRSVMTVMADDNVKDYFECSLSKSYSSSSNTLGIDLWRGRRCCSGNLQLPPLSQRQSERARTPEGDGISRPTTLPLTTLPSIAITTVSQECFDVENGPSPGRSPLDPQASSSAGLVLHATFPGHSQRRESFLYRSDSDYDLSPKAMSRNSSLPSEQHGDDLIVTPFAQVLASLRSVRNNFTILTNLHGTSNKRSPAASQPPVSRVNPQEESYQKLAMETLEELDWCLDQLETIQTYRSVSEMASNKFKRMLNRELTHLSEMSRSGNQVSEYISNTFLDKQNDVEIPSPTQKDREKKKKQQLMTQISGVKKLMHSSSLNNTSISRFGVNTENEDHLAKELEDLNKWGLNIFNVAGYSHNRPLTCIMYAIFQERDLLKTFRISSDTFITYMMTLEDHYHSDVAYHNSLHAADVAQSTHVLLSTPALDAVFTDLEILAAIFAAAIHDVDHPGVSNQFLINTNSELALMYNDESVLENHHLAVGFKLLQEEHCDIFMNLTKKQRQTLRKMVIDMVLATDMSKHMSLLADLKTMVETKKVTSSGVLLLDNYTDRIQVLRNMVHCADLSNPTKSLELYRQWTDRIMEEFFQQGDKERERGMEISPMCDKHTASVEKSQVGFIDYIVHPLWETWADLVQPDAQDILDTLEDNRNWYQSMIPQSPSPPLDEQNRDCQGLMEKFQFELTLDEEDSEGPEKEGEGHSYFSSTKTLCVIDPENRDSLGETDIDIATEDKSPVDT
# Summary of the method: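 HEK293 ACTOne cells with CNG channel (1000/well), endogenous PDE4; membrane potential dye, compounds up to 22.9 uM final. Fluorescence Ex 535/Em 590; RO 20-1724 (100 uM final) as reference.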
# [4] = target: Cytochrome P450 3A4 (Homo sapiens) (UniProt P08684); test: qHTS Assay for Activators of Cytochrome P450 3A4 (AID 885); note: nearly all actives have a fitted effect of over 65% in size; note: potency is the fitted concentration of half-maximal effect
# Sequence of Cytochrome P450 3A4 (Homo sapiens) (P08684 whole entry, looked up): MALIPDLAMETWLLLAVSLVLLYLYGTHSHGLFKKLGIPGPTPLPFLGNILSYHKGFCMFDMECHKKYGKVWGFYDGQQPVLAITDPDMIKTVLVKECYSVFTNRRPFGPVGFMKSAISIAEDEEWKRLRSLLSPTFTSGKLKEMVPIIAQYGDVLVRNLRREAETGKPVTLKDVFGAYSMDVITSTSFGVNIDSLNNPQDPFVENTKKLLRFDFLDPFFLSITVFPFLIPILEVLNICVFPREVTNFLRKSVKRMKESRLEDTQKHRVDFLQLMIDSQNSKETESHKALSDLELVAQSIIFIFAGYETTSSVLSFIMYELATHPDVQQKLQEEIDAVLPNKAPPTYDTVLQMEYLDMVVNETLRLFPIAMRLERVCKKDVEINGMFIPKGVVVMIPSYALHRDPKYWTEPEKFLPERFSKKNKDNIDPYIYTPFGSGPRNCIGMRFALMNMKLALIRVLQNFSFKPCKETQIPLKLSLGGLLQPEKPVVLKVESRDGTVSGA
# Summary of the method: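 Human CYP3A4 dealkylates Luciferin-PPXE to luciferin, which luciferase detection converts to light. Substrate was at its KM (25uM), buffer 200mM KPO4, reaction 60 min at RT.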
# [5] = qHTS Assay for Lipid Storage Modulators (AID 1519; calls by dose curve); details: Drosophila S3 cells, BODIPY lipid droplet/cell ratio, laser cytometry, cells loaded with oleic acid
# Summary of the method: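 Cells seeded at 5,000 per well were treated with compounds over a concentration series and loaded with oleic acid (400 uM, as added). Lipid droplet fluorescence (488 nm excitation, 500-530 nm channel) was read by laser-scanning cytometry and normalized to 20 uM Triacsin C.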
# [6] = target: Ubiquitin carboxyl-terminal hydrolase 1 (Homo sapiens) (UniProt O94782); test: Inhibitors of USP1/UAF1: Pilot qHTS (AID 504865);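 note: rhodamine fluorescence freed from ubiquitin-rhodamine substrate followed over time; top concentration of the series differs between compounds; nearly all actives have a fitted effect of over 35% in size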
# Sequence of Ubiquitin carboxyl-terminal hydrolase 1 (Homo sapiens) (O94782 whole entry, looked up): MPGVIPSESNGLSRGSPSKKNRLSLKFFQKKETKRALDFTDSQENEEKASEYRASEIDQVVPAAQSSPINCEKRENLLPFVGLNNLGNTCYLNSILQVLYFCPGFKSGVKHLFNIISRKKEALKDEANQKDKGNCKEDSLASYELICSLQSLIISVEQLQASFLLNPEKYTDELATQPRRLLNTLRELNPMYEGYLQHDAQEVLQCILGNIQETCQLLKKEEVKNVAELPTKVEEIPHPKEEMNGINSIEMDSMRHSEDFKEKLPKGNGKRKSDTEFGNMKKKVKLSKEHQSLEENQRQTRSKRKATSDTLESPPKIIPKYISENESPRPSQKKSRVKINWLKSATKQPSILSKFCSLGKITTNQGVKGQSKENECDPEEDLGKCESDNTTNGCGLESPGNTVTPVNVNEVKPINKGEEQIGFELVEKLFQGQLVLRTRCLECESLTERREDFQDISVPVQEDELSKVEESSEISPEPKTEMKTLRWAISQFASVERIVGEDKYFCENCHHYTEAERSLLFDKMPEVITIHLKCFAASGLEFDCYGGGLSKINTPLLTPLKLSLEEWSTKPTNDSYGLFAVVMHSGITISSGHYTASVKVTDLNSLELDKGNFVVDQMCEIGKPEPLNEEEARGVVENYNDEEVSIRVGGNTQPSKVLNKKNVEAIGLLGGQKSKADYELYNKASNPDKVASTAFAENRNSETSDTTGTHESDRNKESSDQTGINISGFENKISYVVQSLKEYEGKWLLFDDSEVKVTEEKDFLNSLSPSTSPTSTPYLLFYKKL
# Summary of the method: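 Deubiquitinase activity followed as kinetic rhodamine fluorescence release from 150 nM Ub-Rho. 1 nM USP1/UAF1 with compound, after 15 min room-temperature preincubation, in HEPES pH 7.8 buffer containing TCEP, EDTA, BSA and Tween-20.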
# [7] = target: DNA dC->dU-editing enzyme APOBEC-3G (Homo sapiens) (UniProt Q9HC16); test: qHTS for inhibitors of Vif-A3G interactions: Validation (AID 588379)
# Sequence of DNA dC->dU-editing enzyme APOBEC-3G (Homo sapiens) (Q9HC16 whole entry, looked up): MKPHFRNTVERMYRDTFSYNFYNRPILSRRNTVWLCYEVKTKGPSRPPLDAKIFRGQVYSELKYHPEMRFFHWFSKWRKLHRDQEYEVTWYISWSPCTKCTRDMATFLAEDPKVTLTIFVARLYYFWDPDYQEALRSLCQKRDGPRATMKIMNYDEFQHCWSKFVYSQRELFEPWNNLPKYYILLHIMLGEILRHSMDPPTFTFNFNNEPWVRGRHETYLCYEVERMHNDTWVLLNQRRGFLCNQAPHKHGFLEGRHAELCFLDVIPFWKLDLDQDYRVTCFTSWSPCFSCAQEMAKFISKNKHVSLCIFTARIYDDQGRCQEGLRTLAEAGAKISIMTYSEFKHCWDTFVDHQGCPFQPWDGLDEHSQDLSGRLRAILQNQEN
# Summary of the method: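 Yellow fluorescence (Ex 488, Em 500-530) of Vif-coexpressing HeLa A3G-eYFP cells, scanned by Acumen cytometer, reports blocked A3G degradation. Cells plated at 700/well overnight at 37 deg C before compound addition, then a further overnight compound incubation at 37 deg C.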
# [8] = tested on: Zika virus NS2B-NS3 protease; test: Primary screen GU AMC qHTS for Zika virus inhibitors (AID 1347154); note: nearly all actives have a fitted effect of over 70% in size
# Summary of the method: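 Fluorogenic AMC-substrate cleavage by noncovalent NS2B-NS3 protease complex (25 nM, pH 8.0 Tris buffer with Tween 20) followed for 15 minutes at room temperature (~20% conversion). Percent inhibition from ex340/em450 signal change, fitted by 4-parameter Hill equation.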
# [9] = target: Cytochrome P450 1A2 (Homo sapiens) (UniProt P05177); test: p450-cyp1a2 (AID 410; calls by dose curve; note: potency is the fitted concentration of half-maximal effect)
# Sequence of Cytochrome P450 1A2 (Homo sapiens) (P05177 whole entry, looked up): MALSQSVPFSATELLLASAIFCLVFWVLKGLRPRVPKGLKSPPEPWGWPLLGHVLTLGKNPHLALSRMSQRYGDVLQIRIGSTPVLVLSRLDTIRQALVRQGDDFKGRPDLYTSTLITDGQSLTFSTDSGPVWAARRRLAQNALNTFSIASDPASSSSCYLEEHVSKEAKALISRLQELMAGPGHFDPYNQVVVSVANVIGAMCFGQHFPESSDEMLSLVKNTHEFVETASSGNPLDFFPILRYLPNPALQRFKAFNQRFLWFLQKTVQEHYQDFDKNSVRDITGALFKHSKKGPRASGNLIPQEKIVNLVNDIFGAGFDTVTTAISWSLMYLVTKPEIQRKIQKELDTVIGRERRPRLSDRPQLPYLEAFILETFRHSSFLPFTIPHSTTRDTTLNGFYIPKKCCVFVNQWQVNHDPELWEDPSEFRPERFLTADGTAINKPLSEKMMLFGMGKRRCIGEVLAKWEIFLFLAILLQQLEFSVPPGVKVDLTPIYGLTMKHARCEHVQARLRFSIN
# Summary of the method: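 20nM CYP1A2, 100uM Luciferin-ME (=Km), 100mM KPO4; cpd 10 min RT; +NADPH regen, 60 min RT; stop/detect 20 min; luminescence. Normalized to furafylline 57 uM = full inhibition.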
# [10] = target: Mitogen-activated protein kinase 10 (Mus musculus) (UniProt Q61831); test: JNK3 AlphaScreen Assay (AID 530; active = well fitted curve in either direction with a large enough effect, not every such curve was filed as active;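 note: kinase came from lysate of stimulated human HepG2 cells; signal reports phosphorylation of biotinylated GST-cJun 1-79 at Ser73 with 10 µM ATP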)
# Summary of the method: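 Kinase buffer: 20 mM Tris-HCl pH 7.6, 10 mM MgCl2, 1 mM DTT, 0.1 mM Na3VO4, 0.01% Tween-20; ATP 10 uM. Substrate biotin-GST-cJun(1-79), enzyme from activated HepG2 lysates. Detection by Ser73 phospho-antibody AlphaScreen.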
# [11] = Primary qHTS for small molecule stabilizers of the endoplasmic reticulum resident proteome: Secreted ER Calcium Modulated Protein (SERCaMP) assay (AID 1508630)
# Summary of the method: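 The SH-SY5Y reporter protocol was run at 3 concentrations up to 38.3 uM (primary) or 11 concentrations (follow-up): 16 h compound, 100 nM thapsigargin for 4 h, then extracellular luciferase luminescence.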
# [12] = measured here: cell count channel max response
# [13] = measured here: lipid channel max response
compound,measurement,setting,value
CC(C)n1cnc2c(C(=O)N[C@H]3CN4CCC3CC4)cc(Cl)cc21,Potency,[1],> 46 µM (inactive)
same,Potency,[2],> 46 µM (inactive)
same,Potency,[3],inactive
same,Potency,[4],31.6 µM (active)
same,"activity change, negative = inhibition",[5]; at 57.5 µM (top of the series),2.71% (inactive)
same,max response,[5]; [12],14.7%
same,max response,[5]; [13],19.1%
same,Potency,[6],inactive
same,Potency,[7],inactive
same,Potency,[8],inactive
N[C@H](Cc1o[nH]c(=O)c1Cl)C(=O)O,Potency,[9],inactive
same,Potency,[1],> 46 µM (inactive)
same,Potency,[2],> 46 µM (inactive)
same,outcome,[10],inactive
same,Potency,[3],inactive
same,"activity change, negative = inhibition",[5]; at 57.5 µM (top of the series),-0.357% (inactive)
same,max response,[5]; [12],4.55%
same,max response,[5]; [13],4.87%
same,Potency,[6],inactive
same,Potency,[7],inactive
same,Potency,[8],inactive
C/C(=C\[C@@H](N)C(=O)O)CP(=O)(O)O,Potency,[1],> 46 µM (inactive)
same,Potency,[2],> 46 µM (inactive)
same,outcome,[10],inactive
same,Potency,[6],inactive
same,Potency,[7],inactive
same,Potency,[8],inactive
same,Potency,[11],inactive
CCCCC1(C2CCCC2)Cc2cc(OCCCC(=O)O)c(Cl)c(Cl)c2C1=O (stereo not given),Potency,[8],inactive
same,Potency,[11],inactive
C[C@@H]1O[C@H](O[C@@H]2C[C@@H](O)[C@]3(CO)[C@H]4[C@H](O)C[C@]5(C)[C@@H](C6=CC(=O)OC6)CC[C@@]5(O)[C@@H]4CC[C@]3(O)C2)[C@@H](O)[C@H](O)[C@H]1O,outcome,[10],inactive
same,Potency,[6],inactive
same,Potency,[7],inactive
same,Potency,[8],inactive
same,Potency,[11],inactive
Cc1ccc2cc3c(ccc4ccccc43)c3c2c1CC3,Potency,[8],inactive
same,Potency,[11],inactive
CC(C)(c1ccc(OCC2CO2)cc1)c1ccc(OCC2CO2)cc1 (stereo not given),Potency,[8],inactive
same,Potency,[11],inactive
C(=C/c1ccccc1)/CN1CCN(CCOC(c2ccccc2)c2ccccc2)CC1,Potency,[9],20 µM (active)
same,Potency,[1],> 46 µM (inactive)
same,outcome,[10],inactive
same,Potency,[7],inactive
same,Potency,[8],inactive
CC(C)(Cc1c[nH]c2ccc(Cl)cc12)NCCOc1ccccc1OCC1CC1,Potency,[1],> 46 µM (inactive)
same,Potency,[2],> 46 µM (inactive)
same,outcome,[10],inactive
same,Potency,[7],inactive
same,Potency,[8],inactive
same,Potency,[11],inactive
O=C1CC[C@@]2(O)[C@H]3Cc4ccc(O)c5c4C2(CCN3CC2CC2)[C@H]1O5,Potency,[8],inactive
same,Potency,[11],inactive
CNCC/C=C\c1cccnc1,Potency,[9],inactive
same,Potency,[1],> 46 µM (inactive)
same,Potency,[2],> 46 µM (inactive)
same,outcome,[10],inactive
same,Potency,[3],inactive
same,"activity change, negative = inhibition",[5]; at 57.5 µM (top of the series),4.36% (inactive)
same,max response,[5]; [12],-7.59%
same,max response,[5]; [13],-3.17%
same,Potency,[6],inactive
same,Potency,[7],inactive
same,Potency,[8],inactive
N#CC(C#N)=NNc1ccc(OC(F)(F)F)cc1,Potency,[4],inactive
same,Potency,[8],inactive
same,Potency,[11],inactive
O=C(/C=C\c1ccc(Cl)cc1)N[C@@]12CCC(=O)[C@@H]3Oc4c(O)ccc5c4[C@@]31CCN(CC1CC1)[C@@H]2C5,Potency,[1],1.63 µM (active)
same,Potency,[2],> 46 µM (inactive)
same,outcome,[10],inactive
same,Potency,[4],inactive
same,Potency,[6],inactive
same,Potency,[7],inactive
same,Potency,[8],inactive
same,Potency,[11],inactive
N[C@@H](Cn1ccc(=O)n(Cc2ccc(C(=O)O)cc2)c1=O)C(=O)O,Potency,[9],inactive
same,Potency,[1],> 46 µM (inactive)
same,Potency,[2],> 46 µM (inactive)
same,outcome,[10],inactive
same,"activity change, negative = inhibition",[5]; at 57.5 µM (top of the series),0.903% (inactive)
same,max response,[5]; [12],-1.53%
same,max response,[5]; [13],-1.3%
same,Potency,[6],inactive
same,Potency,[7],inactive
same,Potency,[8],inactive
CC(C)(C)c1o[nH]c(=O)c1C[C@H](N)C(=O)O,Potency,[9],inactive
same,Potency,[1],> 46 µM (inactive)
same,Potency,[2],> 46 µM (inactive)
same,outcome,[10],inactive
same,Potency,[3],inactive
same,"activity change, negative = inhibition",[5]; at 57.5 µM (top of the series),1.88% (inactive)
same,max response,[5]; [12],-7.92%
same,max response,[5]; [13],-7.95%
same,Potency,[6],inactive
same,Potency,[7],inactive
same,Potency,[8],inactive
C#CCN1C(C)=C(C(=O)CCO)[C@@H](c2cccc(-n3oo3)c2)C(C(=O)OC)=C1C,Potency,[1],> 46 µM (inactive)
same,Potency,[2],> 46 µM (inactive)
same,outcome,[10],inactive
same,Potency,[7],inactive
same,Potency,[8],inactive
same,Potency,[11],inactive
CS(=O)(=O)Nc1ccc(Cc2noc(-c3ccc4[nH]cc(CCN)c4c3)n2)cc1,Potency,[9],0.0316 µM (active)
same,Potency,[1],> 46 µM (inactive)
same,Potency,[4],inactive
same,Potency,[6],inactive
same,Potency,[7],inactive
same,Potency,[8],inactive
same,Potency,[11],inactive
CCOC(=O)c1ncn2c1CN(C)C(=O)c1cc(N=[N+]=[N-])ccc1-2,Potency,[8],inactive
same,Potency,[11],inactive
NCCCP(=O)(O)CC1CCCCC1,Potency,[1],> 46 µM (inactive)
same,Potency,[2],> 46 µM (inactive)
same,outcome,[10],inactive
same,Potency,[3],inactive
same,Potency,[6],inactive
same,Potency,[7],inactive
same,Potency,[8],inactive
same,Potency,[11],inactive
CC[N+](CC)(CCCNC1=CC(=O)C(NCCC[N+](CC)(CC)Cc2ccccc2)=CC1=O)Cc1ccccc1,Potency,[1],> 46 µM (inactive)
same,"activity change, negative = inhibition",[5]; at 57.5 µM (top of the series),3.42% (inactive)
same,max response,[5]; [12],-5.38%
same,max response,[5]; [13],-3.95%
same,Potency,[7],inactive
same,Potency,[8],inactive
O[C@H]1CCCC[C@H]1N1CCC(c2ccccc2)CC1,Potency,[1],> 20.6 µM (inactive) and > 46 µM (inactive)
same,Potency,[2],> 20.6 µM (inactive) and > 46 µM (inactive)
same,outcome,[10],inactive
same,Potency,[3],inactive
same,"activity change, negative = inhibition",[5]; at 25.7 µM (top of the series),0.444% (inactive)
same,"activity change, negative = inhibition",[5]; at 57.5 µM (top of the series),0.117% (inactive)
same,max response,[5]; [12],-12.1% and 1.1%
same,max response,[5]; [13],-11.1% and -2.26%
same,Potency,[6],inactive
same,Potency,[7],inactive
same,Potency,[8],inactive
CC(C)(c1ccc(OC[C@@H]2CO2)cc1)c1ccc(OC[C@H]2CO2)cc1,Potency,[1],> 46 µM (inactive)
same,Potency,[2],> 46 µM (inactive)
same,"activity change, negative = inhibition",[5]; at 57.5 µM (top of the series),4.02% (inactive)
same,max response,[5]; [12],20.1%
same,max response,[5]; [13],20.3%
same,Potency,[7],inactive
same,Potency,[8],inactive
CCN1C[C@]2(COC)[C@H](O)C[C@H](OC)[C@]34C1C([C@H](OC)[C@H]23)[C@]1(OC(C)=O)C2[C@@H](OC(=O)c3ccccc3)C(O)(C[C@H]24)[C@@H](OC)[C@@H]1O,Potency,[6],inactive
same,Potency,[8],inactive
same,Potency,[11],inactive
